Bioassay records as filed in PubChem.
M1 ag: M1 muscarinic receptor agonism. CHO-M1 cells, Fluo-4 calcium fluorescence, agonist mode; hits give high values. B-score at 10 µM. actives 3% (n = 64,000);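 active means fluorescence rise, raw or as B-score row- and column-corrected plate score, outside the 99.7% band of its plate's samples, either direction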
PTK2B oligo ant: Pyk2 (human) oligomerization antagonism. Q293 cells, Pyk2 FERM NanoBiT luminescence; hits give low values. z-score (the deposit names both 25 µM and 10 µM). actives 0.83% (n = 99,000). AID 1347419. Q14289;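 active means Z-score of -3 or lower, scaled per plate to the spread of control and sample wells; inactive means z-score above -3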;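 further: negative z-score means lost luminescence so less FERM oligomerization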
Cav3 T inh: inhibitors of human Cav3.2 T-type calcium channel; O95180; Cav3.2-expressing cells, Fluo-4 calcium fluorescence FDSS; hits give low values; B-score at 10 µM; actives 4% (n = 100,000);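 active means single-dose well whose peak fluorescence ratio is a statistical outlier from its plate by either plate-standardised score or position-corrected B-score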
M1 antag: M1 muscarinic receptor (rat) antagonism; CHO-M1 cells, Fluo-4 calcium, ACh EC80 antagonist mode; hits give low values; B-score at 10 µM; P08482; AID 628; actives 3.4% (n = 64,000);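 active means calcium fluorescence response, raw or row-and-column corrected B-score, differing from the plate sample mean either way at a set confidence level, mostly lower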
An asterisk follows results filed as active; / = no result given. In the library only some 7.1% were active in any assay of this set; here they are far more common.

SMILES	M1 ag	PTK2B oligo ant	Cav3 T inh	M1 antag
C=CCn1c(SCCOC)nc2c1c(=O)[nH]c(=O)n2C	-0.18	/	0.54	0.8
O=C(c1ccco1)N1CCN(C(=O)c2cc(-c3ccccc3)nc3ccccc23)CC1	/	-0.19	0.34	/
CN(Cc1ccccc1)c1oc(COc2ccccc2F)nc1C#N	-1.2	/	-4.5*	-0.82
CCOC(=O)C1CCN(S(=O)(=O)c2cccc(-c3cn4cc(Cl)ccc4n3)c2)CC1	/	0.91	0.14	/
Cc1ccc(S(=O)(=O)c2nc(-c3ccccc3)oc2NCc2cccnc2)cc1	0.48	-1.7	-5.3*	0.052
C=CCOc1ccc2ccccc2c1/C=N/O	/	1.1	-1.5*	/
CN(C)CCCN1C(=O)C(=O)/C(=C(/O)c2ccc(S(=O)(=O)N(C)C)cc2)C1c1ccncc1 (centres undefined)	0.041	/	/	-0.8
CCN(Cc1ccccc1)C(c1ccccn1)c1nnnn1C1CCCCC1 (centres undefined)	/	-0.62	-4*	/
CCOC(=O)c1nn(-c2ccccc2C)c2nc(-c3ccc(Cl)cc3)c(C#N)c(=O)n12	/	1.2	-0.036	/
CC(C)C(O)(C#CCN1CCCC1)c1ccccc1 (centres undefined)	/	0.87	2	/
Cc1ccc(C(=O)CSc2nnc(CNc3nc(-c4ccccc4)cs3)n2C)cc1	/	0.67	-4.6*	/
O=C(CSc1cn(Cc2ccccc2)c2ccccc12)N1CCOCC1	/	/	-0.42	/
Cc1ccc(C(C)NC(=O)C2CCCO2)cc1C (centres undefined)	0.25	-0.13	-5.4*	1.4
O=C1c2ccccc2NC(c2ccc(Cl)cc2Cl)N1Cc1ccccc1 (centres undefined)	/	-1.2	-5.3*	/
O=C(NCc1cccc(C(F)(F)F)c1)C1CC(c2ccc(C(F)(F)F)cc2)=NO1 (centres undefined)	/	/	-1.7	/
CCS(=O)(=O)Nc1ccc(C2=NN(C(=O)c3ccco3)C(c3ccc(C)cc3)C2)cc1 (centres undefined)	/	-3*	0.0071	/
CCOc1ccc(-c2cc(C(=O)N3CCN(C)CC3)c3ccccc3n2)cc1	2.2	-0.74	0.094	-0.77
COc1ccc(SC[C@H](CC(C)C)N2CCN(CCc3ccccc3)CCC2=O)cc1	/	/	-2.5	/
O=c1cc2[nH]c3ccccc3c(=O)n2nc1-c1ccccc1	/	-3.1*	0.85	/
Cc1ccc(C(=O)NCCSC2CCCCC2)cc1S(=O)(=O)Nc1ccccc1	/	-1.7	-3.8*	/
O=C(CSc1nccn1-c1ccc(Cl)cc1)NCc1ccc2c(c1)OCO2	-1.2	/	/	-0.16
Cc1ccc(NC(=O)Cc2nc(CSc3nnc(-c4ccc5c(c4)OCO5)o3)cs2)cc1	-0.05	-0.44	-5.4*	-0.43
CSc1nnc(-c2sccc2OCc2ccccc2)n1C	/	0.11	0.97	/
Clc1ccc(-n2nnnc2-c2cnc(-c3ccncc3)nc2-c2cccs2)cc1	/	-1.2	-2.6	/
COc1cc2[nH]c(=O)n(CCCCCC(=O)NCCc3c[nH]c4ccccc34)c(=O)c2cc1OC	/	0.41	0.39	/
SMILES	M1 ag	PTK2B oligo ant	Cav3 T inh	M1 antag
Cc1ccc(S(=O)(=O)CCSc2cccc(C(=O)Nc3ccccc3C(=O)O)c2)cc1	/	-2.4	/	/
CC1(C)Cc2ccccc2-c2nnc(SCC(=O)N3CCN(c4ccccc4)CC3)n21	3.3*	-0.45	-0.85	-0.5
CCOC(=O)c1cnc(-n2nc(C)cc2C)nc1NC(C)c1ccccc1 (centres undefined)	-0.85	-2.8	-8.8*	-1.2
CCOC(=O)c1cnn(-c2c(Cc3ccccc3)c(C)nc3c(-c4ccccc4)c(C)nn23)c1N	/	-4*	-0.35	/
Cc1ccc(-c2nn(-c3ccccc3)cc2CN(Cc2ccccc2)C(=O)c2ccco2)o1	/	0.45	-4*	/
O=C(NCc1ccc(Cl)cc1)c1ccc(Br)o1	/	/	-0.012	/
CCOC(=O)C1CCCN(C(=O)C2c3ccccc3Oc3ccccc32)C1 (centres undefined)	-0.37	0.62	-5.8*	0.68*
Cc1ccc(NC(=O)c2cnn(-c3ccccc3)c2NC(=O)c2ccco2)cc1C	0.059	-1.8	-0.99	0.73
Cc1c(C#N)sc2nc(-c3ccccc3)nc(N3CCCC3)c12	-0.52	1.3	-0.0058	-0.06
COc1cccc(N2CC(C(=O)NC3CCCCC3)CC2=O)c1 (centres undefined)	-0.36	-0.15	0.7	0.85
O=S(=O)(c1ccccc1)c1nc(Nc2ccccc2N2CCOCC2)sc1Cl	0.36	-0.64	-5.3*	1.2
O=C(CN(Cc1ccccc1)S(=O)(=O)c1ccc2c(c1)OCCO2)N/N=C/c1ccc(F)cc1	/	-1.6	/	/
O=C(CSc1nnc(Cc2cccs2)n1-c1ccccc1)Nc1ccc2c(c1)OCCO2	-0.59	-0.56	-4.8*	0.21
COc1ccc(-c2nc(CSCC(=O)NCCC3=CCCCC3)c(C)o2)cc1OC	/	-0.83	-3.4	/
Cc1ccc2cc(/C=C3\N=C(c4ccccc4)OC3=O)c(N3CCOCC3)nc2c1	/	/	-6.6*	/
Cc1sc2nc(SCC(=O)NCc3ccco3)n(-c3ccccc3)c(=O)c2c1C	0.35	-2.1	-0.11	0.028
Cc1cc(C)nc(N2CCC(C(=O)Nc3cccc(C(F)(F)F)c3)CC2)n1	0.063	-1.3	-4.2*	-0.71
COc1ccccc1N1CCN(c2nnc(-c3ccc(F)cc3)c3ccccc23)CC1	/	-1.5	-0.1	/
O=C(O)C1C2C=CC(C2)C1C(=O)NC1CCN(Cc2ccccc2)CC1 (centres undefined)	-0.015	0.05	/	-0.08
Cc1ccc(C)c(C(=O)COC(=O)c2ccc(Br)o2)c1	-0.021	0.24	-2	2.2*
Cc1ccc(NC(=O)Cn2cccc2C2=NC(c3ccccc3)CO2)cc1C (centres undefined)	/	-2.4	/	/
Cc1nn(Cc2ccccc2Cl)c(C)c1NC(=O)CCCn1nc(C)c([N+](=O)[O-])c1C	/	1.4	-3.1	/
O=C(Nc1ccccc1-c1nnc(SCc2ccccc2)o1)c1ccccc1	/	-0.67	-5.8*	/
Cc1cc2ccccc2n1CCNC(=O)c1ccc(Br)o1	/	/	-1.4	/
Cc1ccc(C(=O)NNC(=S)NC(=O)COc2ccccc2)cc1	/	0.61	-5.2*	/
SMILES	M1 ag	PTK2B oligo ant	Cav3 T inh	M1 antag
CCCCCCn1c(C(C)NC(=O)c2ccco2)nc2ccccc21 (centres undefined)	1.1	-0.06	-10*	-0.67
CC1C/C(=N\NC(=S)NCc2ccccc2)CC(C)(C)C1 (centres undefined)	/	-0.21	-4.4*	/
O=C(CSc1nc2ccccc2[nH]1)Nc1ccc(F)c(F)c1	/	0.38	-4.4*	/
Cc1ccc(C(=O)CCNc2ccc(Cl)cc2)o1	/	-0.55	-0.91	/
Cc1ccc(CN2C(=O)CSc3ccc(C(=O)NCCN4CCOCC4)cc32)cc1	-0.43	-0.15	0.025	-0.85
CCc1ccc(NC(=O)CCc2nc3cccnc3n2Cc2ccc(OC)cc2)cc1	/	-1.1	-6.9*	/
O=C(CCSc1ccc(Cl)c(Cl)c1)NC12CC3CC(CC(C3)C1)C2	/	0.02	-5.9*	/
Cc1ccccc1-c1ccc(C(=O)Nc2cccc(F)c2)o1	/	/	-2.1	/
CC(C)(C)OC(=O)N1CCC[C@H]1c1nnc(SCc2ccccc2Cl)o1	-1.7	-1.4	/	0.0047
Cc1ccc(OCC(=O)NC2CCS(=O)(=O)C2)cc1 (centres undefined)	/	1.2	-4.7*	/
